Test results: PMC6925144, “A prospective compound screening contest identified broader inhibitors for Sirtuin 1” (Scientific Reports, 2019)
Over roughly 3,200 compounds, “TSA(without NAD+) / Primary screening (TSA) / delta Tm (K)” has its median near -0.07; the highest 2% begin near 0.37. The entries come from a sample that favours the highest values as a whole.

Target: NAD-dependent deacetylase Sirtuin 1 (human, UniProt Q96EB6)
Assay: primary screen, delta tm
Parameters: single well (n = 1)
Settings: 10 µM
Procedure: A total of 3,192 compounds extracted from the proposed lists were first screened by thermal shift assay (TSA), which determined a melting temperature shift (ΔTm) of Sirtuin 1 upon the addition of a test compound at a concentration of 10 µM (n = 1) with primary hit criteria of ΔTm > 0.45 K or ΔTm < −1.5 K. Primary hits (48 compounds) were retested in the same assay at three concentrations (5, 10, 20 µM, n = 4) for hit confirmation and for dose-dependency check. Secondary hits (41 compounds) were checked their selectivity for Sirtuin 1 based on counterscreening on unrelated protein targets (bovine carbonic anhydrase (CA) and recombinant SH2 domain of hABL1 kinase (ABL1)) at three different concentrations (5, 10, 20 µM, n = 4), which yielded 38 hit compounds, hereafter referred to as TSA hits. The TSA screening above was conducted in the absence of NAD+.

Chain of NAD-dependent deacetylase Sirtuin 1 (Q96EB6 2-747 limits assumed): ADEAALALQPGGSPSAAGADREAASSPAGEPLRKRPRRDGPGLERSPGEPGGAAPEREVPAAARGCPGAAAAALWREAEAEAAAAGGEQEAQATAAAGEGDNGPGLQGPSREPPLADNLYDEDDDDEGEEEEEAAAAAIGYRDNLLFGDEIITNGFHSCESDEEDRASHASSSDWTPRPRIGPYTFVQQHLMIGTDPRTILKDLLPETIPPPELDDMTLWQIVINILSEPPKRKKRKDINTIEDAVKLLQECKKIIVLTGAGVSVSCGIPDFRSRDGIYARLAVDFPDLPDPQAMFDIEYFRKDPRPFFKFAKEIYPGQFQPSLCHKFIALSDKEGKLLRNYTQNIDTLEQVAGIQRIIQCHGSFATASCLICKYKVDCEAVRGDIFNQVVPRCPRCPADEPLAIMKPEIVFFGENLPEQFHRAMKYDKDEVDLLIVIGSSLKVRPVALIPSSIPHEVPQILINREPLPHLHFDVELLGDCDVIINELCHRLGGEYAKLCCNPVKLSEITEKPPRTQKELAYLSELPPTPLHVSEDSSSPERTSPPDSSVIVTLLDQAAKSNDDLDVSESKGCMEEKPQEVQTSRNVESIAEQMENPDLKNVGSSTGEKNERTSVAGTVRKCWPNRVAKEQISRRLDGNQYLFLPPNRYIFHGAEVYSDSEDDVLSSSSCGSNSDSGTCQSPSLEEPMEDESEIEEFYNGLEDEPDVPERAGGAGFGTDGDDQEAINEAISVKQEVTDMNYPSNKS

Row | Compound | TSA(without NAD+) / Primary screening (TSA) / delta Tm (K)
1 | Cc1cccc(Nc2nnc(SCC(=O)Nc3ccc(C(N)=O)cc3)s2)c1 | -0.04 K
2 | CCCOc1ccc(C(=O)C2=C(O)C(=O)N(CCCN3CCOCC3)C2c2ccccc2F)cc1 (stereo not shown) | -0.27 K
3 | CN(c1cccc(Cl)c1)S(=O)(=O)c1cccc(C(=O)Nc2sccc2C(N)=O)c1 | 0.18 K
4 | CN(c1ccccc1)S(=O)(=O)c1cccc(NC(=O)CCc2c[nH]c3ccccc23)c1 | 0.38 K
5 | COc1ccc(NC(=O)CSc2nnc(Nc3ccc(SC(F)F)cc3)s2)cc1OC | 0.73 K
6 | COc1ccc(N(C)S(=O)(=O)c2cccc(C(=O)Nc3ccc4ccccc4c3)c2)cc1 | 0.82 K
7 | O=C1/C(=C/c2ccccc2)Oc2cc(O)ccc21 | 0.08 K
8 | COc1cc(NC(C)C(=O)Nc2ccc(C(N)=O)cc2)cc(OC)c1OC (stereo not shown) | -0.18 K
9 | CCC(N)C(N)=O (stereo not shown) | -0.22 K
10 | O=c1cc(CSc2nnc(-c3ccccc3)o2)c2cc3c(cc2o1)CCC3 | -0.18 K
11 | O=C(NO)c1cccc(C(F)(F)F)c1 | -0.13 K
12 | COc1ccc(-c2nn(-c3ccccc3)cc2CN(CCCCCCN(Cc2cn(-c3ccccc3)nc2-c2ccc(OC)cc2)C(=O)CCC(=O)O)C(=O)CCC(=O)O)cc1 | 0.37 K
13 | O=C(CC12CC3CC(CC(C3)C1)C2)NCC(=O)Nc1ccc(Sc2nc3ccccc3[nH]2)cc1 | 0.18 K
14 | CCOc1ccc(C2C(C(=O)c3ccco3)=C(O)C(=O)N2CCCN2CCOCC2)cc1 (stereo not shown) | -0.13 K
15 | CC(=O)N1N=C(c2ccccc2)CC1c1ccc(Br)cc1 (stereo not shown) | -0.02 K
16 | O=C(C1=C(O)C(=O)N(CCCN2CCOCC2)C1c1ccco1)c1ccco1 (stereo not shown) | -0.22 K
17 | CN1CCCN(c2ccc(NC(=O)NCCCNC(=O)c3cccc(O)c3)cc2F)CC1 | 0.02 K
18 | NC(=O)c1cccc(CN2CCCC2c2ccsc2)c1 (stereo not shown) | -0.08 K
19 | Cc1ccc(C(=O)Nc2nc3ccc(NS(=O)(=O)c4ccc5c(c4)CCC(=O)N5)cc3s2)s1 | 0.66 K
20 | COc1ccc(N(C)S(=O)(=O)c2cccc(C(=O)Nc3ccc(Br)cc3)c2)cc1 | 0.36 K
21 | O=c1c2ccccc2ncn1CC(O)c1ccccc1Cl (stereo not shown) | -0.17 K
22 | O=C1NC(=S)N/C1=C/c1ccc(-c2ccccc2F)o1 | 0.05 K

Row | Compound | TSA(without NAD+) / Primary screening (TSA) / delta Tm (K)
23 | Cc1nc(-c2ccc(CCNC(=O)c3ccc(NC(=O)c4cccs4)cc3)s2)cs1 | 0.63 K
24 | CCc1c(C)c(C#N)c2nc3ccccc3n2c1S | 0.39 K
25 | COc1ccc(N(C)S(=O)(=O)c2cccc(C(=O)Nc3ccc(C)cc3)c2)cc1 | 0.17 K
26 | O=C(Cn1[nH]c(=O)c2ccccc2c1=O)NC1CCCc2ccccc21 (stereo not shown) | 0.19 K
27 | O=C1CCCCC(C(=O)Nc2ccc(-c3nc4ccccc4[nH]3)cc2)N1 (stereo not shown) | -0.03 K
28 | CC(C)Oc1ccc(C(=O)C2=C(O)C(=O)N(CCCN3CCOCC3)C2c2ccncc2)cc1 (stereo not shown) | -0.07 K
29 | CC(=O)c1ccc(NC(=O)C(C)OC(=O)c2cccc(S(=O)(=O)NC(C)C34CC5CC(CC(C5)C3)C4)c2)cc1 (stereo not shown) | 0.35 K
30 | NC(=O)C1CCN(c2ncnc3c2c(-c2ccccc2)cn3-c2cccc(C(F)(F)F)c2)CC1 | -0.07 K
31 | CC(=O)N1Cc2ccccc2CC1C(=O)NC1CCOc2ccccc21 (stereo not shown) | -0.13 K
32 | O=C1CCc2cc(NC(=O)c3cccnc3)ccc2N1 | -0.04 K
33 | O=C(NCC1CCCO1)Nc1ccc(NC(=O)c2ccccn2)cc1 (stereo not shown) | 0.07 K
34 | CC1CN(S(=O)(=O)c2cccc(C(=O)OCC(=O)COC(=O)c3cccc(S(=O)(=O)N4CC(C)OC(C)C4)c3)c2)CC(C)O1 (stereo not shown) | -0.11 K
35 | O=C1/C(=C/NNC(=O)C23CC4CC(CC(C4)C2)C3)c2ccccc2C(=O)N1Cc1ccccc1 | 0.46 K
36 | CC(C)CC(=O)Nc1ccc(C(=O)COC(=O)CNC(=O)CC23CC4CC(CC(C4)C2)C3)cc1 | -0.04 K
37 | O=C(Nc1cccc(S(=O)(=O)N2CCOCC2)c1)c1cn(-c2ccccc2)nc1-c1ccccc1 | -0.02 K
38 | CC(Nc1ccnc(CC#N)c1)C(=O)N1CCCCC1C (stereo not shown) | -0.28 K
39 | CC(c1ccc(S(N)(=O)=O)cc1)N(C)Cc1nc2ccccc2c(=O)[nH]1 (stereo not shown) | -0.15 K
40 | Cc1nnc(CNC(=O)c2cc(-c3ccccc3)nc3c(C(N)=O)ncn23)s1 | -0.04 K
41 | CC(C)Oc1ccc(C2C(C(=O)c3ccco3)=C(O)C(=O)N2CCCN2CCOCC2)cc1 (stereo not shown) | -0.02 K
42 | Cc1ccc(C(=O)NNC(=O)c2cccc(S(=O)(=O)N(C)c3ccc(C)cc3)c2)cc1 | -0.14 K
43 | CC(=O)N1N=C(c2ccc(O)cc2)CC1c1ccccc1 (stereo not shown) | 0.07 K
44 | NC(=O)c1ccc(COC(=O)c2cc3c(ccc4ccccc43)[nH]2)cc1 | 0.05 K

Row | Compound | TSA(without NAD+) / Primary screening (TSA) / delta Tm (K)
45 | O=C(Nc1ccc(OC(F)F)c(Cc2ccccc2)c1)C1=COCCO1 | -0.12 K
46 | COc1ccc(N(C)S(=O)(=O)c2cccc(C(=O)Nc3ccc(Cl)cc3)c2)cc1 | 0.36 K
47 | CCOc1ccc(Oc2ccc(NC(=O)CNC(=O)CC34CC5CC(CC(C5)C3)C4)cc2)cc1 | 0.38 K
48 | O=C1NC(=S)NC(=O)C1=NNc1c(F)cccc1F | -0.08 K
49 | O=C(Nc1cccc(S(=O)(=O)N2CCOCC2)c1)c1cccc(S(=O)(=O)N2CCc3ccccc32)c1 | 0.37 K
50 | O=C(Nc1cccc(-c2nc(C3CC3)no2)c1)c1cccc(NC(=O)C2CCCCC2)c1 | 0.42 K
51 | O=C(CCc1c[nH]c2ccccc12)Nc1ccc2nc[nH]c(=O)c2c1 | 0.26 K
52 | Cc1cccc(-n2ccnc2SCC(=O)Nc2ccc(S(=O)(=O)Nc3nccs3)cc2)c1C | 0.08 K
53 | N#CC(C(=O)c1ccc(NS(=O)(=O)c2ccccc2)cc1)c1nc(-c2ccccn2)cs1 (stereo not shown) | 0.46 K
54 | CCSCCOC(=O)c1ccc2[nH]c(C(F)F)nc2c1 | -0.04 K
55 | c1coc(CNc2ncnc3ccsc23)c1 | 0.05 K
56 | NC(=O)NCc1ccc(C(=O)Nc2nc(-c3c[nH]c(C(N)=O)c3)cs2)cc1 | -0.03 K
57 | O=C1CCCN1Cc1ccc(-c2ccccc2CNC(=O)C23CC4CC(CC(C4)C2)C3)cc1 | -0.28 K
58 | O=C(/C=C/c1ccc(F)cc1)NCCCn1ccc2ccccc21 | 0.08 K
59 | CC(=O)N(c1nn(CN2CCN(c3ccc(C(N)=O)cn3)CC2)c(=S)s1)C1CC1 | -0.23 K
60 | COc1ccc(N(C)S(=O)(=O)c2cccc(C(=O)Nc3ccc(Br)c(C(F)(F)F)c3)c2)cc1 | 0.62 K
61 | NS(=O)(=O)c1ccc(C(=O)Nc2ccc3c(c2)-c2ccccc2C3)cc1 | 0.23 K
62 | COc1ccc(/C=N/c2ccc(C(=O)O)cc2)cc1Br | 0.07 K
63 | CCCOC(=O)c1ccc(NC(=O)c2cccc(S(=O)(=O)N(C)c3ccc(OC)cc3)c2)cc1 | 0.35 K
64 | O=C1/C(=C/c2cccc(O)c2)Oc2cc(O)ccc21 | -0.21 K
65 | Cc1noc(C)c1CC(=O)OCc1cn(-c2ccccc2)nc1-c1ccc(Cl)cc1 | 0.22 K
66 | O=C(CCc1ccc2c(c1)OCO2)N1CCc2[nH]c3ccccc3c2C1 | -0.15 K

Row | Compound | TSA(without NAD+) / Primary screening (TSA) / delta Tm (K)
67 | O=C(C1=C(O)C(=O)N(CCCN2CCOCC2)C1c1ccco1)c1ccc(F)cc1 (stereo not shown) | -0.08 K
68 | CCS(=O)(=O)Nc1ccc(S(=O)(=O)Nc2nccs2)c(OC)c1 | -0.18 K
69 | CC(=O)Nc1ccc(NC(=O)c2ccccc2SCC(=O)NC23CC4CC(CC(C4)C2)C3)cc1 | -0.21 K
70 | CC(C)CCN1C(=O)c2ccc(C(=O)OCC(=O)NC(C)C34CC5CC(CC(C5)C3)C4)cc2C1=O (stereo not shown) | 0.48 K
71 | COc1ccc(C(=O)C2=C(O)C(=O)N(CCCN3CCOCC3)C2c2ccccc2)cc1C (stereo not shown) | 0.06 K
72 | Cc1cccc2c(CC(=O)O)c(-c3ccccc3)[nH]c12 | -0.02 K
73 | CCCCOC(=O)c1ccc(NC(=O)COC(=O)CNC(=O)C23CC4CC(CC(C4)C2)C3)cc1 | 0.48 K
74 | O=C(CCl)c1c(-c2ccccc2)[nH]c2ccccc12 | -0.04 K
75 | CCCCOc1cc(C2NC(N)=Nc3nc4ccccc4n32)ccc1OC (stereo not shown) | -0.17 K
76 | Cc1ccc(Nc2nc(CSc3nnc(NCc4ccco4)s3)cs2)cc1 | -0.17 K
77 | CCN(CC)CCNC(=O)c1ccc(NC(=O)CC2CCCC2)cc1 | 0.07 K
78 | COc1ccc(C(=O)C2=C(O)C(=O)N(CCCN3CCOCC3)C2c2ccc(OC)cc2)cc1 (stereo not shown) | -0.13 K
79 | CCc1c(C)c(C#N)c2nc3ccccc3n2c1Cl | -0.08 K
80 | c1ccc(-c2[nH]c3ccccc3c2-c2ccccc2)cc1 | 0.45 K
81 | Cc1ccc(NC(=O)CN2CCN(C(=O)c3ccc(-c4ccc(Cl)cc4)o3)CC2)cc1 | 0.08 K
82 | Cc1sc2ncnc(N3CCC(C(N)=O)CC3)c2c1C | -0.11 K
83 | CCc1cc2c(N3CCCC3)nc(C)nc2s1 | -0.07 K
84 | Cc1ccc(C(=O)Nc2ccc(NC(=O)NCC3CCCO3)cc2)cn1 (stereo not shown) | 0.52 K
85 | NC(=O)C1CCN(c2nc(CN3CCCCC3)nc3sc4c(c23)CCC4)CC1 | 0.07 K
